According to PubChem BioAssay (NCATS):
Results filed as inconclusive are left out. Entries that show only a call come without a potency. A number with no mark means an inactive call. Activity calls are given as the source filed them. Calls follow the shape of the dose curve; as a rule, active = well fitted inhibition curve with a large enough effect; inconclusive = small, poorly fitted or top-dose-only effect; inactive = flat fitted curve, though single readings scatter.

Tests used:
NIH3T3 [1] = assay: Cytotoxic Profiling of Annotated Libraries Using Quantitative High-Throughput Screening (AID 1296008); conditions: Five cell lines viability, CellTiter-Glo ATP luminescence, 48-72 h; max response: stronger effect = lower value
Procedure, shortened: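 Compounds were pin-transferred onto cells and incubated 48 or 72 hr at 37 degree Celsius, 95% humidity. CellTiter-Glo was added, plates sat 10 min at room temperature, then ATP-coupled luminescence was imaged as the viability read-out.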

MCC-13 = assay: qHTS assay to identify novel small-molecules to repurpose for Merkel cell carcinoma treatment (AID 1296009); conditions: MCC and control cell lines, CellTiter-Glo viability, 72 h; series mostly up to 46 µM
Procedure, shortened: (§1)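 Viability readout: ATP luminescence (CellTiter-Glo) after 72 hr drug exposure at 37 degree celsius. Dose-response format was 8 points for NPC and 11 points for MIPE; data normalized to in-plate controls.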

MCC-26 = assay: as above; conditions: MCC and control cell lines, CellTiter-Glo viability, 72 h; series mostly up to 46 µM
Procedure, shortened: as §1

MKL-1 = assay: as above; conditions: MCC and control cell lines, CellTiter-Glo viability, 72 h; series mostly up to 46 µM
Procedure, shortened: as §1

MKL-2 = assay: as above; conditions: MCC and control cell lines, CellTiter-Glo viability, 72 h; series mostly up to 46 µM
Procedure, shortened: as §1

NIH3T3 [2] = assay: as above; conditions: MCC and control cell lines, CellTiter-Glo viability, 72 h; at 44.8 µM (top of the series) unless noted
Procedure, shortened: as §1

UISO = assay: as above; conditions: MCC and control cell lines, CellTiter-Glo viability, 72 h; series mostly up to 46 µM
Procedure, shortened: as §1

WaGa = assay: as above; conditions: MCC and control cell lines, CellTiter-Glo viability, 72 h; series mostly up to 46 µM
Procedure, shortened: as §1
Also: nearly all actives have a fitted effect of over 60% in size.
Potency is read from the fitted curve at half-maximal effect.

SMILES | outcome (NIH3T3 [1]) | Potency (MCC-13) | Potency (MCC-26) | Potency (MKL-1) | Potency (MKL-2) | outcome (NIH3T3 [2]) | Potency (UISO) | Potency (WaGa) | max response (NIH3T3 [1]) [%] | Potency (NIH3T3 [1])
CN1C(CSCC(F)(F)F)Nc2cc(Cl)c(S(N)(=O)=O)cc2S1(=O)=O (centres undefined) | inactive | inactive | inactive | inactive | inactive | inactive | inactive | inactive | – | –
Cn1c(=O)c2c(ncn2CC(=O)O)n(C)c1=O | inactive | inactive | inactive | inactive | inactive | inactive | inactive | inactive | – | –
CCCCOC(=O)CCCCCCCCC(=O)OCCCC | inactive | inactive | inactive | inactive | inactive | inactive | inactive | inactive | – | –
CCCCCC1Nc2cc(C(F)(F)F)c(S(N)(=O)=O)cc2S(=O)(=O)N1 (centres undefined) | inactive | inactive | inactive | inactive | inactive | inactive | inactive | inactive | – | –
NC(=O)COCCN1CCN(C(c2ccccc2)c2ccc(Cl)cc2)CC1 (centres undefined) | inactive | inactive | inactive | inactive | inactive | inactive | inactive | inactive | – | –
CCCC(=O)O[C@]1(C(=O)CC)CC[C@H]2[C@@H]3CCC4=CC(=O)CC[C@]4(C)[C@H]3[C@@H](O)C[C@@]21C | – | inactive | inactive | inactive | inactive | – | inactive | – | -5.79 | –
C[C@]12CCC(=O)C=C1CC[C@@H]1[C@@H]2[C@@H](O)C[C@@]2(C)[C@H]1CC[C@]2(O)C(=O)COC(=O)CCC(=O)O | inactive | inactive | inactive | inactive | inactive | inactive | inactive | inactive | – | –
CCN1CCN(c2cc(-c3ccc(F)cc3)c3c(n2)CCCCCC3)CC1 | inactive | inactive | inactive | inactive | inactive | inactive [at 17.4 µM] | inactive | inactive | – | –
O=C(O)CCCC[C@@H]1SC[C@@H]2NC(=O)N[C@@H]21 | – | inactive | inactive | inactive | inactive | – | inactive | inactive | 1.46 | –
CCC[C@H](N[C@@H](C)C(=O)N1[C@H](C(=O)O)C[C@@H]2CCCC[C@@H]21)C(=O)OCC | – | inactive | inactive | inactive | inactive | – | inactive | – | -9.35 | –
Cc1ccc(Cl)c(OCC(O)CNC(C)(C)C)c1 (centres undefined) | – | inactive | inactive | inactive | inactive | – | inactive | inactive | 1.79 | –
CCC(CN)=C(c1ccccc1)c1ccccc1 | inactive | inactive | inactive | inactive | inactive | inactive | inactive | inactive | – | –
Cn1cc(S(C)=O)c(=O)c2ccc(F)cc21 (centres undefined) | inactive | inactive | inactive | inactive | inactive | inactive | inactive | inactive | – | –
CC(=O)c1cc2ccccc2s1 | – | inactive | inactive | inactive | inactive | – | inactive | inactive | 1.18 | –
Oc1cccc2[nH]ccc12 | – | inactive | inactive | inactive | inactive | – | 26.6 µM (active) | – | -6.12 | –
c1ccc(C(O[C@H]2CCCN(CCc3ccc4c(c3)OCO4)C2)c2ccccc2)cc1 | – | inactive | inactive | inactive | inactive | – | inactive | – | -0.771 | –
CCOC(=O)CN1CCCC1=O | inactive | inactive | inactive | inactive | inactive | inactive | inactive | inactive | – | –
Cc1cccc(N(C)C(=S)Oc2ccc3c(c2)CCC3)c1 | – | inactive | inactive | inactive | inactive | – | inactive | – | -6.52 | –

SMILES | outcome (NIH3T3 [1]) | Potency (MCC-13) | Potency (MCC-26) | Potency (MKL-1) | Potency (MKL-2) | outcome (NIH3T3 [2]) | Potency (UISO) | Potency (WaGa) | max response (NIH3T3 [1]) [%] | Potency (NIH3T3 [1])
CC(=O)O[C@H]1CC[C@@]2(C)C(=CC[C@@H]3[C@@H]2CC[C@]2(C)C(C(C)=O)=CC[C@@H]32)C1 | – | inactive | inactive | inactive | inactive | – | inactive | inactive | -1.15 | –
C#Cc1ccc(-c2ccccc2F)cc1 | inactive | inactive | inactive | inactive | inactive | inactive | inactive | inactive | – | –
CCOC(=O)c1ccc(NC(=O)CN2CCCCC2)cc1 | inactive | inactive | inactive | inactive | inactive | inactive | inactive | inactive | – | –
CSCC[C@H](NC(=O)[C@H](Cc1c[nH]c2ccccc12)NC(=O)CCNC(=O)OC(C)(C)C)C(=O)N[C@@H](CC(=O)O)C(=O)N[C@@H](Cc1ccccc1)C(N)=O | inactive | inactive | inactive | inactive | inactive | inactive | inactive | inactive | – | –
CC(C)CCCC(C)NCCC(C)C (centres undefined) | inactive | inactive | inactive | inactive | inactive | inactive | inactive | inactive | – | –
C#CC(C)(CC)OC(=O)c1ccccc1C(=O)O (centres undefined) | inactive | inactive | inactive | inactive | inactive | inactive | inactive | inactive | – | –
CCNC(=O)NCCCOc1cccc(CN2CCCCC2)c1 | inactive | inactive | inactive | inactive | inactive | inactive | inactive | inactive | – | –
OCc1cccnc1 | inactive | inactive | inactive | inactive | inactive | inactive | inactive | inactive | – | –
Cc1onc(-c2c(Cl)cccc2Cl)c1C(=O)Cl | – | inactive | inactive | inactive | inactive | – | inactive | inactive | -2.46 | –
CC1(C)S[C@@H]2[C@H](NC(=O)C(c3ccccc3)S(=O)(=O)O)C(=O)N2[C@H]1C(=O)O (some centres undefined) | – | inactive | inactive | inactive | inactive | – | inactive | inactive | 2.04 | –
OCCc1ccccc1 | – | inactive | inactive | inactive | inactive | – | inactive | inactive | -0.715 | –
O=C(O)Cc1ccccc1Oc1ccc(Cl)cc1Cl | – | inactive | inactive | inactive | inactive | – | inactive | inactive | -11.6 | –
CC(C)C(=O)Nc1cccc(C2CN3CCSC3=N2)c1 (centres undefined) | – | inactive | inactive | inactive | inactive | – | inactive | inactive | -0.0334 | –
COC(=O)c1ccc(NC(C)=O)cc1OC | – | inactive | inactive | inactive | inactive | – | inactive | inactive | -16.1 | –
O=C(O)C1CCC1 | – | inactive | inactive | inactive | inactive | – | inactive | inactive | -4.19 | –
O=[N+]([O-])c1ccc(O)c2ncccc12 | – | 11.9 µM (active) | 13.3 µM (active) | 3.76 µM (active) | 2.66 µM (active) | – | 7.5 µM (active) | 7.5 µM (active) | – | 15 µM (active)
CCCCCN(CCCOC)C(=O)C(CCC(=O)O)NC(=O)c1ccc(Cl)c(Cl)c1 (centres undefined) | – | inactive | inactive | inactive | inactive | – | inactive | inactive | -3.2 | –
CCc1cc(S(=O)(=O)O)c2cc(C(C)C)cccc1-2 | – | inactive | inactive | inactive | inactive | – | inactive | inactive | 1.41 | –
